Screening data from PubChem BioAssay.
This is a sample that favours compounds with a hit; in the whole collection about 19% have one here.
TDP1 cell CPT – growth inhibition of DT40 Tdp1-/-;hTDP1 cells with camptothecin (screen for TDP1 inhibitors); chicken DT40 Tdp1-/-;hTDP1 cells + 20 nM CPT, ATP luminescence, 48 h; Potency, µM (doses to about 46.2 µM), for the others: at the top dose activity change, negative = growth inhibition, most hits filed as inhibitors; actives 12% (n = 420,000); AID 686979; further: potency means the concentration at half of the fitted maximal effect; nearly all actives have a fitted effect of over 55% in size
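Chicken DT40 Tdp1-/- cells stably complemented with human TDP1 were seeded at 400 cells/well in medium containing 20 nM camptothecin, exposed to pin-transferred compounds, and grown at 37 °C for at least 48 hr. Viability was read as ATP luminescence.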
TDP1 cell noCPT – qHTS for Inhibitors of human tyrosyl-DNA phosphodiesterase 1 (TDP1): qHTS in cells in absence of CPT | actives 15% (n = 420,000) | Potency, µM (doses to about 46.2 µM), without a hit: at the highest dose activity change, negative = growth inhibition, hits mostly inhibitors | DT40 Tdp1-/- hTDP1 cells, no CPT, ATP luminescence, 48 h | AID 686978, 2013; further: potency means the concentration at half of the fitted maximal effect; nearly all actives have a fitted effect of over 55% in size
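No-CPT arm: Tdp1-/-;hTDP1 DT40 cells (400/well) plus compounds, incubated ≥48 hr at 37 °C. Readout CellTiter-Glo luminescence.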
HT1080 IDH1KD tx – HT-1080 IDH1 knockdown cell toxicity (counter line); HT-1080 IDH1 knockdown viability, ATP luminescence, 48 h; Potency, µM (series often up to 46.1 µM), for inactives: top-dose activity, negative = toxicity, hits mostly cytotoxic; actives 2% (n = 360,000); AID 686971;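 further: potency means the concentration at half of the fitted maximal effect; 0% = DMSO wells and -100% = cell-free medium wells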
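CellTiter-Glo luminescence after 48 h compound exposure at 37 degrees C of IDH1-knockdown HT-1080 cells in 5% FBS RPMI. %Activity scaled between DMSO wells and cell-free media wells, with curves fitted and assigned curve classes.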
HT1080NT lethal – kills 2HG-producing HT-1080-NT fibrosarcoma cells; HT-1080-NT fibrosarcoma viability, CellTiter-Glo ATP luminescence, 48 h; Potency, µM (highest dose often 46.1 µM), for the others: at the highest dose activity, negative = less viability, actives largely listed as cytotoxic; actives 1.6% (n = 360,000); AID 686970;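 further: NT is the 2HG producing partner of a matched IDH1 knockdown line; potency means the concentration at half of the fitted maximal effect; 0% = DMSO-treated cells and -100% = media-only wells without cells; nearly all actives have a fitted effect of over 55% in size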
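Luminescent CellTiter-Glo readout after 48 hours of compound exposure at 37 degrees C defined viability of HT-1080-NT cells. Activity was normalized to DMSO wells and cell-free media wells; concentration-response curves were fitted and assigned curve classes.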
IL1B secr inh – inflammasome signaling inhibition, IL-1 beta readout; actives 4.7% (n = 360,000); AID 743279; THP-1 LPS/ATP IL-1B secretion, AlphaLISA, 16 h; stronger effect = lower value; activity change, % at 57.5 µM; in the data active means activity change below about -50%; inconclusive means mostly about -30% to -49%
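THP-1 cells pretreated 1 hr with compounds (up to 57.5 uM final), then stimulated with LPS (250 ng/mL final) plus ATP (1.25 mM final); secreted IL-1B measured by AlphaLISA after 16 hr, decreased signal indicating inhibition.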
Active calls of the source: *; u = inconclusive; x = not tested or not shown. Unless noted, the call rests on the fitted dose curve; in most records, active means well fitted curve in the direction sought with a large enough effect; inconclusive means small, poorly fitted or top-dose-only effect, or another doubt; inactive means no such curve, though single readings can be large; an effect the other way counts as inactive or inconclusive. Unless noted, on the % scale 0 is the no-effect control and ±100 the full control effect.

SMILES	TDP1 cell CPT	TDP1 cell noCPT	HT1080 IDH1KD tx	HT1080NT lethal	IL1B secr inh
CCN(CC)c1ccc(NC(=O)CCNS(=O)(=O)c2ccc3c(c2)CCC(=O)N3)c(C)c1	u	16µM*	-4%	2%	30
C=CCn1c(O)c(N=Nc2ccccc2[N+](=O)[O-])c2ccccc21	u	u	5%	4%	31
CC(=O)NC(C)(CC(=O)c1ccccc1)c1ccccc1 (stereo unspecified)	3%	-12%	15%	1%	-1
CCCn1c(N)c(C(=O)COc2ccc(Br)cc2F)c(=O)n(C)c1=O	15µM*	u	-8%	-10%	10
O=C(O)CCCc1nc(-c2ccccc2)no1	3%	-18%	-2%	-2%	-15
COc1ccccc1NC(=O)c1c(NC(=O)c2ccco2)sc2c1CCC2	u	u	18%	-1%	-18
COc1ccccc1-c1cc(-c2cc(Cl)ccc2O)n[nH]1	-4%	-9%	2%	5%	0
Cc1ccc(-n2ncc3c(NCCCN4CCOCC4)ncnc32)cc1Cl	u	-14%	x	x	x
COc1ccc(C(C)(C)C)cc1NC(=O)CCCN1C(=O)NC(C)(C)C1=O	-1%	-5%	-29%	-8%	13
COc1cccc(CNC(=O)c2c(OC)cc(=O)n3c2CCN(C(=O)c2ccc(C)nc2)CC3)c1	8%	6%	x	x	x
C=CCOc1c(Br)cc(/C=N/NC(=O)Cc2ccc(C(F)(F)F)cc2[N+](=O)[O-])cc1OC	12µM*	13µM*	-7%	-19%	29
COc1ccc([C@H]2C[C@@H](O)[C@H](n3cc(C4CC4)nn3)CN2Cc2cccs2)cc1	-8%	u	-14%	-2%	-16
O=C(CSc1nc2ccccc2c(=O)n1-c1ccc(F)cc1)Nc1ccc(N2CCOCC2)cc1	u	-26%	0%	-1%	102
Cc1cccc(C)c1OCc1cc(C(=O)N2CCN(c3ccc(F)cc3)CC2)no1	u	-24%	-15%	-4%	-51*
Cc1cc(=O)n2cn[nH]c2n1	22%	2%	5%	7%	14
O=C(Nc1cccc(Cl)c1)C1CCN(c2nc3ccccc3nc2C(F)(F)F)CC1	u	21µM*	x	x	x
COCc1c(C(=O)NC2CCCC2)cnn1-c1nccc(-c2cccs2)n1	u	-26%	x	x	x
COc1ccc(C(NC(=O)C2CCN(CCCOc3ccccc3)CC2)c2cccs2)cc1 (stereo unspecified)	u	u	u	u	-56*
CCc1ccc(NC(=O)c2ccc(CNS(=O)(=O)c3ccc4c(c3)C(C)(C)C(=O)N4C)cc2)cc1	u	4.1µM*	x	x	x
N#C/C(=C\c1c(F)cccc1Cl)C(=O)NC1CC1	u	u	-12%	-22%	-74*
CC1CCCN(Cc2cn3c(-c4cccc(Br)c4)nnc3s2)C1 (stereo unspecified)	23µM*	u	x	x	x
CC(=O)C1=CCC(c2ccc(Cl)c(Cl)c2)N(S(=O)(=O)c2ccc(C)cc2)C1 (stereo unspecified)	u	15µM*	u	u	-84*
Cc1cc(NCc2ccc(Cl)cc2)n2cnnc2n1	21µM*	8.2µM*	x	x	x
C[C@@H]1CN([C@@H](C)CO)C(=O)CCCn2cc(nn2)CO[C@H]1CN(C)S(=O)(=O)c1ccc(-c2ccccc2)cc1	9.2µM*	6.5µM*	8%	1%	34
CCC(C(=O)OCC(=O)NC1CCS(=O)(=O)C1)c1ccccc1 (stereo unspecified)	-2%	-16%	-8%	-9%	4
SMILES	TDP1 cell CPT	TDP1 cell noCPT	HT1080 IDH1KD tx	HT1080NT lethal	IL1B secr inh
CC(OC(=O)C1CC1)C(=O)Nc1ccc([N+](=O)[O-])cc1Cl (stereo unspecified)	-4%	4%	8%	13%	-2
COCCNC(=O)c1cnn2c(C(F)F)cc(-c3ccccc3)nc12	u	21µM*	0%	-4%	2
CCC(=O)NC(c1ccc(OC)cc1)c1cc(Cl)c2cccnc2c1O (stereo unspecified)	5.8µM*	6.5µM*	u	-26%	40
COc1ccc(C)cc1NC(=O)Cn1c(=O)oc2ccccc21	9.2µM*	2.1µM*	-7%	7%	-4
Cc1ccccc1Nc1nc(N)nc(CSCC(=O)Nc2cccc(Br)c2)n1	u	16µM*	-1%	2%	-5
Cc1ccc(NC(=O)c2ccc3c(c2)NC(=O)c2ccccc2S3)c(Cl)c1	3.7µM*	3.3µM*	x	x	x
COc1ccc2[nH]c3c(c2c1)CCN1C(=O)C(CC(=O)NCCC2=CCCCC2)C[C@H](C(=O)N2CCCCC2)[C@@]31CCc1ccccc1 (stereo partly specified)	u	u	5%	9%	6
CN(C(=O)c1ccc(NC(=O)C2CCCN(C(=O)OC(C)(C)C)C2)cc1)C1CCCCC1 (stereo unspecified)	u	u	0%	-5%	-19
Cc1cc(NC(=O)CCC(=O)N(Cc2ccco2)C(C(=O)NC2CCCC2)c2ccccc2F)no1 (stereo unspecified)	-2%	u	-3%	-3%	14
CC(C)Oc1cc(F)ccc1-c1cc(C(=O)Nc2cccc(C(F)(F)F)c2)[nH]n1	16µM*	u	u	16µM*	-22
COc1ccc(C(=O)CCN(C)C)c2ccccc12	1.3µM*	2.8µM*	x	x	x
COc1cccc(C(C(=O)NCc2ccccc2)N2CCN(C(=O)C3CCCO3)CC2)c1OC (stereo unspecified)	4%	-9%	17%	-2%	-21
O=C(C1CCN(c2ncnc3c2nc2n3CCCCC2)CC1)N1CCN(c2ccc(F)cc2)CC1	u	12µM*	-7%	-1%	-19
CCN1C(=O)/C(=C2/C=Cc3cc(C)ccc3N2CC)N(C)C1=S	23µM*	21µM*	-20%	-24%	u
CCc1ccc(-c2ccc(SCc3ccccn3)nn2)cc1	4%	u	-10%	-13%	u
O=C(NCc1cccnc1)c1cccc(S(=O)(=O)Nc2cccc(Cl)c2)c1	u	u	-10%	-9%	3
c1ccc(-n2nnnc2Oc2ccc(-n3ccnc3)cc2)cc1	-13%	-9%	6%	9%	-64*
Cc1c(CC(=O)N2CCN(C(=O)C3COc4ccccc4O3)CC2)c(=O)oc2c(C)c(O)ccc12 (stereo unspecified)	u	u	-9%	-10%	-8
c1coc(-c2nn3c(-c4ccco4)nnc3s2)c1	0%	-25%	1%	1%	0
